{"source": "ChEMBL document CHEMBL2218924", "about": "“A broad activity screen in support of a chemogenomic map for kinase signalling research and drug discovery” (Biochem J, 2013)", "key": {"[1]": {"molecular_target": "T1, Ephrin type-A receptor 3 (Homo sapiens) (UniProt P29320)", "T1 sequence (whole entry)": "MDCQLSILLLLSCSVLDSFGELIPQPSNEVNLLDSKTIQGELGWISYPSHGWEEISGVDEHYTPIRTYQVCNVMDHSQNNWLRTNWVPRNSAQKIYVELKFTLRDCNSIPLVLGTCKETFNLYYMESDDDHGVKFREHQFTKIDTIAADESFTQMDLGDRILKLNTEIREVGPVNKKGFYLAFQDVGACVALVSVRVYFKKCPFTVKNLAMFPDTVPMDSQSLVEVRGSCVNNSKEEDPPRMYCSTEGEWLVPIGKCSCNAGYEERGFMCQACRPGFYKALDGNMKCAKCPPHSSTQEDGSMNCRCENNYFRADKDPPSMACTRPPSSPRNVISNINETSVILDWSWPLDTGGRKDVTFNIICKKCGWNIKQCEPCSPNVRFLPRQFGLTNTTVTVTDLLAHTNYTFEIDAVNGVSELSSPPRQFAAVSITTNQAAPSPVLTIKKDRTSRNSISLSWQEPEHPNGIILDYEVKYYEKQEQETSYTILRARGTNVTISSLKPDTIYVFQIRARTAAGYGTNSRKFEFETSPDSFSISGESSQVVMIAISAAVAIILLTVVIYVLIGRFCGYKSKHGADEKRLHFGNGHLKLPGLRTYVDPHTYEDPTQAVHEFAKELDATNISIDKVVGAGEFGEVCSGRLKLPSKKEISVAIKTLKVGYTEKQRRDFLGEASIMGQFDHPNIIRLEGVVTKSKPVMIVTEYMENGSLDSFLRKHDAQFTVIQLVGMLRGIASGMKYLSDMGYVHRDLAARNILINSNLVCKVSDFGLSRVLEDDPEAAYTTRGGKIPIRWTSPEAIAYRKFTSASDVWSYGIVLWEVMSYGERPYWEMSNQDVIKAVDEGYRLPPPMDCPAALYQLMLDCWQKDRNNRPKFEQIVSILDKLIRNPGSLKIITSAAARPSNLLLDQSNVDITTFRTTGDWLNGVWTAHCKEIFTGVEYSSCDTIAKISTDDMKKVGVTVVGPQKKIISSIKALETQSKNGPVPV", "details": "at 10 µM; call rule not given here"}, "[2]": {"molecular_target": "Ephrin type-A receptor 7 (Homo sapiens) (UniProt Q15375)", "sequence (Q15375 28-998 limits assumed)": "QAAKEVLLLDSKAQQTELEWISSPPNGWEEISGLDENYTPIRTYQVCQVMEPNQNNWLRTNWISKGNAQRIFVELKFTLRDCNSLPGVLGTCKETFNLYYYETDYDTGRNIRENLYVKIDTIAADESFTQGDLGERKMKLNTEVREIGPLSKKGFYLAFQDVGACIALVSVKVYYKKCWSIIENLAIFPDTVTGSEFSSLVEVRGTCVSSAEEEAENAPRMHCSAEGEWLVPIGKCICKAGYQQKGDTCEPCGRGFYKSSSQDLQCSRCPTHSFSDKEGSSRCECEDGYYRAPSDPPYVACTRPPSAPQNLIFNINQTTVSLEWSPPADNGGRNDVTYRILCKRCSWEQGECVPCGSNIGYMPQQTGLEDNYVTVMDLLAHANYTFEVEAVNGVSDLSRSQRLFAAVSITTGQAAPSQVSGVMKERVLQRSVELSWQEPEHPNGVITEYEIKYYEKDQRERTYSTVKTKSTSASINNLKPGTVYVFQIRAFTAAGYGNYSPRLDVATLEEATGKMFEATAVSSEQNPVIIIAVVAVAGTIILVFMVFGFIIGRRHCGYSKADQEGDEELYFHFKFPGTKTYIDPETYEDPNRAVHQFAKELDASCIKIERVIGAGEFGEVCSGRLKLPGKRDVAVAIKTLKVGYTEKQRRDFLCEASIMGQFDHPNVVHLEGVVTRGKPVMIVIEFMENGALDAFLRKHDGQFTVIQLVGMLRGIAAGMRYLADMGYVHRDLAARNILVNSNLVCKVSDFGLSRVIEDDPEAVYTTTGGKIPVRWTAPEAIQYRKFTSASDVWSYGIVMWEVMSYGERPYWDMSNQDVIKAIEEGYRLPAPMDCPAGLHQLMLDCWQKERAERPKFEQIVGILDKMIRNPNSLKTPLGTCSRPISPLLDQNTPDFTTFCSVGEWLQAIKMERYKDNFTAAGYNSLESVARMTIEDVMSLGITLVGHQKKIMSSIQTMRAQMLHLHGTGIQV", "details": "at 1 µM"}, "[3]": {"molecular_target": "Ephrin type-A receptor 7 (Homo sapiens) (UniProt Q15375)", "details": "at 10 µM"}, "[4]": {"molecular_target": "T2, Ephrin type-A receptor 8 (Homo sapiens) (UniProt P29322)", "T2 sequence (whole entry)": "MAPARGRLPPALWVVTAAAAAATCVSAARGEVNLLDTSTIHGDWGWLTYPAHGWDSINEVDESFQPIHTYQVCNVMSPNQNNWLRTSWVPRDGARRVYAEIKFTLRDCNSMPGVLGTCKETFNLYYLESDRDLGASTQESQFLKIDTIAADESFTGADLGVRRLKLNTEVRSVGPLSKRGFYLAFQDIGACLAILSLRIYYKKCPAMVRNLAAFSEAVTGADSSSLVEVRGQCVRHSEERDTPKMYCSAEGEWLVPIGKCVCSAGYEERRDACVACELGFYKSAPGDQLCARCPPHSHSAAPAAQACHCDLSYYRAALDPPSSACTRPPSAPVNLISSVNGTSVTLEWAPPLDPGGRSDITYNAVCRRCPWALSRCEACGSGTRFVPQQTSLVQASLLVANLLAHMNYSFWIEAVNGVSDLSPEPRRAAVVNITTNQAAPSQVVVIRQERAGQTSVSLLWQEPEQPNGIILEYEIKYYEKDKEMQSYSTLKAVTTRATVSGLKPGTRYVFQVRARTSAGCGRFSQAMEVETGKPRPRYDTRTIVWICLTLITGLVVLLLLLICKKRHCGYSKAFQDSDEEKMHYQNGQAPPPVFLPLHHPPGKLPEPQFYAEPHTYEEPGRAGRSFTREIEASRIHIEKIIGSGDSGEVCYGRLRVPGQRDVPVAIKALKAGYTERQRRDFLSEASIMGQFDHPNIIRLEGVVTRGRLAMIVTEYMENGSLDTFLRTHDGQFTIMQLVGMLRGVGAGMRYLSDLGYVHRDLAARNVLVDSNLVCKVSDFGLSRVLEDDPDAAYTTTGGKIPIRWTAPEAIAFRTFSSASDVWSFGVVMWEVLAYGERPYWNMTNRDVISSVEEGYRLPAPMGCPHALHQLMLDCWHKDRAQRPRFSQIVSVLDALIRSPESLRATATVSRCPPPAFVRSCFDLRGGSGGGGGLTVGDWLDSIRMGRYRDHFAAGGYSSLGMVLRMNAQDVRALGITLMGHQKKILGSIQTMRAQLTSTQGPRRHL", "details": "at 1 µM"}, "[5]": {"molecular_target": "T2, Ephrin type-A receptor 8 (Homo sapiens)", "details": "at 10 µM"}, "[6]": {"molecular_target": "T3, Ephrin type-B receptor 1 (Homo sapiens) (UniProt P54762)", "T3 sequence (whole entry)": "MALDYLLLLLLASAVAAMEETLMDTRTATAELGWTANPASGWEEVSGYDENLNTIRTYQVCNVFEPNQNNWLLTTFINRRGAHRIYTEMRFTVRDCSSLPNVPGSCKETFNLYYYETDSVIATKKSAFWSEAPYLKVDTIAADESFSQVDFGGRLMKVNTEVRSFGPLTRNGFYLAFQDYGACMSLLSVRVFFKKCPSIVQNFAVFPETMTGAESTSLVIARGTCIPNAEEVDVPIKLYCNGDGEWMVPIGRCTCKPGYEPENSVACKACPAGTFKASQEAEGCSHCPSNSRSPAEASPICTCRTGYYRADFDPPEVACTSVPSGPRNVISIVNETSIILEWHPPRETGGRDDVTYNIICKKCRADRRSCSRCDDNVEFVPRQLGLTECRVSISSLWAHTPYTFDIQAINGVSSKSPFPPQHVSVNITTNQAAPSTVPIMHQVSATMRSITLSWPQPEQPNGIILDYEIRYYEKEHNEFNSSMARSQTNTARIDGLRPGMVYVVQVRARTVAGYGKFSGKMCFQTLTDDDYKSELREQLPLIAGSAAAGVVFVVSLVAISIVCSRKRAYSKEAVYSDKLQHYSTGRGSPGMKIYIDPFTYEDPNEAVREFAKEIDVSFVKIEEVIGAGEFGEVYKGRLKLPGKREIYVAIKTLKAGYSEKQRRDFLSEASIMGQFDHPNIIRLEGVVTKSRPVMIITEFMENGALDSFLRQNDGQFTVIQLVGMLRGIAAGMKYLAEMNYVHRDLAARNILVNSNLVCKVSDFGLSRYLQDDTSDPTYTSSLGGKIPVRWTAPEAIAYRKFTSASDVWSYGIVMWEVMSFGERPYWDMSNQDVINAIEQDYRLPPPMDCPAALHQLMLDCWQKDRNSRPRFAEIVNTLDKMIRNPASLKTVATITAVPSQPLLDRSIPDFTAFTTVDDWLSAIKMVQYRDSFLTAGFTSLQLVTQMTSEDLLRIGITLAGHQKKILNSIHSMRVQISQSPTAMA", "details": "at 1 µM"}, "[7]": {"molecular_target": "T3, Ephrin type-B receptor 1 (Homo sapiens)", "details": "at 10 µM"}, "[8]": {"molecular_target": "T4, Ephrin type-B receptor 3 (Homo sapiens) (UniProt P54753)", "T4 sequence (whole entry)": "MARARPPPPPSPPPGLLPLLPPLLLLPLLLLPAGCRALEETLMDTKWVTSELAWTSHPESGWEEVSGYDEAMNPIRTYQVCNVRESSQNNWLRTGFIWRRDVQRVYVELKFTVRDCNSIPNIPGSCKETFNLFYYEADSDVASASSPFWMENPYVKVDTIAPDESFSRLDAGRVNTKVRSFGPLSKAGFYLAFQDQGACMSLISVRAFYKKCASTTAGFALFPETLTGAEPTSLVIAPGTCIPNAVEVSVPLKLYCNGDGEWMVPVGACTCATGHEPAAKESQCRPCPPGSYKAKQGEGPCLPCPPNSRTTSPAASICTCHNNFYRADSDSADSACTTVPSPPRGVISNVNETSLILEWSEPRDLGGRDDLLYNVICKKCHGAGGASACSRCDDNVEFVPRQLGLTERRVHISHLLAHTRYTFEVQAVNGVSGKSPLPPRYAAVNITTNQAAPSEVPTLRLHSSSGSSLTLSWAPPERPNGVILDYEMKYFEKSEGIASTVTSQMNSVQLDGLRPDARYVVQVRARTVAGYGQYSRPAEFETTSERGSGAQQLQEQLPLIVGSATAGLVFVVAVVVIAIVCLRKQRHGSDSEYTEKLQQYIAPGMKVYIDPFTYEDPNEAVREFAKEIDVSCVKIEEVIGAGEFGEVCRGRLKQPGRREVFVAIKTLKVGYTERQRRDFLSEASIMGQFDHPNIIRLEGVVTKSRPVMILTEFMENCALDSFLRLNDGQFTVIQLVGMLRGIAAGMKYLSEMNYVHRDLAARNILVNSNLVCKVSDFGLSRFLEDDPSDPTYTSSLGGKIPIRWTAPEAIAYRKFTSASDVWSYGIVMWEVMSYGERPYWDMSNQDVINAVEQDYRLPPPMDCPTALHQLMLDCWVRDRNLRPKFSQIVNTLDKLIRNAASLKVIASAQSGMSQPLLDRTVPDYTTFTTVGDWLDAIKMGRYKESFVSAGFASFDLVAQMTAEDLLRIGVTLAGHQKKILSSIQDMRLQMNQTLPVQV", "details": "at 1 µM"}, "[9]": {"molecular_target": "T4, Ephrin type-B receptor 3 (Homo sapiens)", "details": "at 10 µM"}, "[10]": {"molecular_target": "T5, Ephrin type-B receptor 4 (Homo sapiens) (UniProt P54760)", "T5 sequence (whole entry)": "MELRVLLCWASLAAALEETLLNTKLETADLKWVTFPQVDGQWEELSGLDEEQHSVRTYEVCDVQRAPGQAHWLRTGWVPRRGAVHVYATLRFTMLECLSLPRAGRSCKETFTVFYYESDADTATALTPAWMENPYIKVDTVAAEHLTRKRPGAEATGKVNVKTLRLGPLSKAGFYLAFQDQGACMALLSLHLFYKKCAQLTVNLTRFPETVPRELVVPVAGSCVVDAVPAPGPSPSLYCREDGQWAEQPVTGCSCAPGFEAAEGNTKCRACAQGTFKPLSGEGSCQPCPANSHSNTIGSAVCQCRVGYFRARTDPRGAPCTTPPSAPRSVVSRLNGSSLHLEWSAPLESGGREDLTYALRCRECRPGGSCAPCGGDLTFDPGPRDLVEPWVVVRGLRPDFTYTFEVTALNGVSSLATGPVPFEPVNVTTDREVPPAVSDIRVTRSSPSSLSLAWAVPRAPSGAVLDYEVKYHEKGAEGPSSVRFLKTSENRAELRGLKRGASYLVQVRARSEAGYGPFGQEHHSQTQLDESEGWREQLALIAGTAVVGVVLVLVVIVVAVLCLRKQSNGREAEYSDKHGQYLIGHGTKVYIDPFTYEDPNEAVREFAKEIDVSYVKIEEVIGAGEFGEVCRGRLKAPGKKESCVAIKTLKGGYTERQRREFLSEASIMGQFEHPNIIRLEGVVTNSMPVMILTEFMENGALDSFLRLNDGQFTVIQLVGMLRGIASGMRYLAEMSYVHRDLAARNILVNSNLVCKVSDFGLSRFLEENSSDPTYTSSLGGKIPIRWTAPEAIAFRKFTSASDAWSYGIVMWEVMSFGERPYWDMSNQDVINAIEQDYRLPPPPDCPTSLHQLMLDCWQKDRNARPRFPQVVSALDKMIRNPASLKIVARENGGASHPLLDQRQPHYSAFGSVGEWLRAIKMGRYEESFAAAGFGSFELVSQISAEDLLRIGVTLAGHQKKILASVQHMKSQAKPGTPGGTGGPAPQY", "details": "at 1 µM"}, "[11]": {"molecular_target": "T5, Ephrin type-B receptor 4 (Homo sapiens)", "details": "at 10 µM"}, "[12]": {"molecular_target": "Focal adhesion kinase 1 (Homo sapiens) (UniProt Q05397)", "sequence (Q05397 2-1052 limits assumed)": "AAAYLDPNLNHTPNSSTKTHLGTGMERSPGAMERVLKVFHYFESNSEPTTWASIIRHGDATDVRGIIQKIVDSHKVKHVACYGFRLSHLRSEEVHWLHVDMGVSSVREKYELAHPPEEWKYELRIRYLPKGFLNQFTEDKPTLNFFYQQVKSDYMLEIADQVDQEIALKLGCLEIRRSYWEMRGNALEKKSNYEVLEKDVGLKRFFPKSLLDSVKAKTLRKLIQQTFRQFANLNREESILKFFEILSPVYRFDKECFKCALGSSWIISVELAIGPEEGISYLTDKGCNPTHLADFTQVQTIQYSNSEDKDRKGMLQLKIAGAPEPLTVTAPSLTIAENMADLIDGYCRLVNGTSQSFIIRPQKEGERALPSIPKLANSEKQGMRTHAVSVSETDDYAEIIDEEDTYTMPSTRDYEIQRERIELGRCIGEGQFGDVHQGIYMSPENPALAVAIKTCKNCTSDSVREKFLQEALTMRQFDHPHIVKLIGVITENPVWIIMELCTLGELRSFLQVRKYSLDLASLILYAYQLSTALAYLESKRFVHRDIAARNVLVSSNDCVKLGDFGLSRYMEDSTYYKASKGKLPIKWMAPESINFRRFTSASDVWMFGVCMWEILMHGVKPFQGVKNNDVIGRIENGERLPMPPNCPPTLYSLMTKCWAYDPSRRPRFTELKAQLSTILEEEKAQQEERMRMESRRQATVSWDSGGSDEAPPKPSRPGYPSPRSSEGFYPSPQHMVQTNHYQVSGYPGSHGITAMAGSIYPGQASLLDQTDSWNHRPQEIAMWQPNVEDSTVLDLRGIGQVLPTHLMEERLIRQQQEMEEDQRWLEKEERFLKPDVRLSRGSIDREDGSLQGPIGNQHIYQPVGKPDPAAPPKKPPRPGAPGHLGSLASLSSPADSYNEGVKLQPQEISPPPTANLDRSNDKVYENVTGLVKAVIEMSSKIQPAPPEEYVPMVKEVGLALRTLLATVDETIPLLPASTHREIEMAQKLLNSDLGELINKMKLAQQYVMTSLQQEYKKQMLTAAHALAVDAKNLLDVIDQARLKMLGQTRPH", "details": "at 1 µM"}}}
{"smiles": "CCN(CC)CCNC(=O)c1c(C)[nH]c(/C=C2\\C(=O)Nc3ccc(Cl)cc32)c1C", "values": [{"measurement": "residual activity", "setting": "[1]", "value": 47, "unit": "%"}, {"measurement": "residual activity", "setting": "[2]", "value": 79, "unit": "%"}, {"measurement": "residual activity", "setting": "[3]", "value": 24, "unit": "%"}, {"measurement": "residual activity", "setting": "[4]", "value": 100, "unit": "%"}, {"measurement": "residual activity", "setting": "[5]", "value": 55, "unit": "%"}, {"measurement": "residual activity", "setting": "[6]", "value": 64, "unit": "%"}, {"measurement": "residual activity", "setting": "[7]", "value": 24, "unit": "%"}, {"measurement": "residual activity", "setting": "[8]", "value": "129% (inactive)"}, {"measurement": "residual activity", "setting": "[9]", "value": 130, "unit": "%"}, {"measurement": "residual activity", "setting": "[10]", "value": 100, "unit": "%"}, {"measurement": "residual activity", "setting": "[11]", "value": 35, "unit": "%"}, {"measurement": "residual activity", "setting": "[12]", "value": 15, "unit": "%"}]}
